MEKK2 WT-MEK5: modulators of MEK5 binding to wildtype MEKK2, primary screen, biochemical, multiplex bead flow cytometry, Alexa488-MEK5; hit rate 1.1% among 290,000; Mitogen-activated protein kinase kinase kinase 2 (Homo sapiens), Q9Y2U5; Alexa488-MEK5 binding to MEKK2 WT; actives lie on both sides; binding response (% of control), % at 10 µM; in the data active = binding response below about 67% or above about 130%
MEKK2mut PB1 HTS: MEK5 binding signal on mutant MEKK2 PB1, primary screen, biochemical, multiplex bead flow cytometry, Alexa488-MEK5. hit rate 0.35% among 290,000. Alexa488-MEK5 binding to MEKK2 mutant. percent response, % at 10 µM; in the data active = percent response above about 24%, passing the limit was not always enough
MEKK3 PB1 HTS: modulators of MEKK3-MEK5 PB1 binding, primary screen, biochemical, wildtype MEKK3, multiplex bead flow cytometry, Alexa488-MEK5 | Mitogen-activated protein kinase kinase kinase 3 (Homo sapiens), Q99759 | bead-based flow cytometry, Alexa488-MEK5 binding to MEKK3; actives lie on both sides; 0 = blocked by unlabeled MEK5, 100 = vehicle | binding response (% of control), % at 10 µM | hit rate 1.4% among 290,000 | AID 1529, 2009;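 active = binding response more than 3 SD above or below the average of its plate-row segment, actives on both sides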;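 note: Alexa488 bead fluorescence after subtracting the streptavidin-only scavenger bead signal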
VLA-4 inh: inhibition in human VLA-4 binding assay, primary screen, VLA-4 allosteric modulator project, MLPCN library, flow cytometry, VLA-4 expressing cells; AID 2557, 2010; inhibition, % (about 7 µM as worked out from the volumes in the protocol); ligand binding flow cytometry; Integrin alpha-4 (Homo sapiens), P13612; hit rate 0.2% among 330,000; in the data active = inhibition above about 50%
Target sequence (P13612 whole entry, looked up): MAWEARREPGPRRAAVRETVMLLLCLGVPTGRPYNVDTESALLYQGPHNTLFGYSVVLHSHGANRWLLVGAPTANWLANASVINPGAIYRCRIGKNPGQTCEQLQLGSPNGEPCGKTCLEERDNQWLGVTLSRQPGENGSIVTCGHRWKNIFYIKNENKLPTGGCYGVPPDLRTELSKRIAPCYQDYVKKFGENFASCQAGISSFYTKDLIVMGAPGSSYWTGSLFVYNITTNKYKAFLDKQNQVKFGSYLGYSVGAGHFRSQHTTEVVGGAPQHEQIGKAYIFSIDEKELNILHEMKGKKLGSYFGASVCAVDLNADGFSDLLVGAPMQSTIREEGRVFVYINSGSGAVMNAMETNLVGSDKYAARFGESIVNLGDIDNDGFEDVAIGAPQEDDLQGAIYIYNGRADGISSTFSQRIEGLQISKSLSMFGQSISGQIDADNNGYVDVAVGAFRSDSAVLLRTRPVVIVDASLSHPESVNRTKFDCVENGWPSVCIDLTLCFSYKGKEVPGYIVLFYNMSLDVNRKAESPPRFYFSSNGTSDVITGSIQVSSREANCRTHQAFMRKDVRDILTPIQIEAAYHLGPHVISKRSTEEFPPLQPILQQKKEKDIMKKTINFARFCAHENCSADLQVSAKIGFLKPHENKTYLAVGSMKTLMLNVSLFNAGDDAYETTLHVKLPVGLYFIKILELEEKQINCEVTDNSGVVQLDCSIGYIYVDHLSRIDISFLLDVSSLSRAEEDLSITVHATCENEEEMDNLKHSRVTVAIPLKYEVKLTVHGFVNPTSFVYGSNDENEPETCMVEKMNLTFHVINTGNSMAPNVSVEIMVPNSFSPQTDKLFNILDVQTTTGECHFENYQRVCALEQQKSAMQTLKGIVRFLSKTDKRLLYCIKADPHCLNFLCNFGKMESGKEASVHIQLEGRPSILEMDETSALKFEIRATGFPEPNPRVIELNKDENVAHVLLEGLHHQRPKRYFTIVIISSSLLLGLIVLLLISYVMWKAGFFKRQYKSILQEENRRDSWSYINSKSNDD
MEKK2wt confirm: modulators of MEK5 binding to wildtype MEKK2, confirmation, biochemical, single concentration, multiplex bead flow cytometry. shares compounds with MEKK3 PB1 HTS. Alexa488-MEK5 binding to MEKK2 WT; actives lie on both sides. binding response (% of control), % at 10 µM. hit rate 2.4% among 5,900. AID 1892, 2009; in the data active = binding response below about 16% or above about 210%; inactive = in between
MEKK2mut confirm: mutant MEKK2 PB1-MEK5 binding signal retest – biochemical, single concentration, multiplex bead flow cytometry, confirmation | shares compounds with MEKK3 PB1 HTS | Alexa488-MEK5 binding to MEKK2 mutant | percent response, % at 10 µM | hit rate 2% among 5,900; in the data active = percent response mostly above about 71%, no sharp cut-off; inactive = mostly below about 38%;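 note: higher means compound restores mutant binding toward wildtype level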
MEKK3-MEK5 inh: MEKK3 wild-type PB1 binding to MEK5, inhibitors, confirmation, biochemical, bead multiplex flow cytometry, single concentration, wildtype; Alexa488-MEK5 binding to MEKK3; hits give low values; AID 1894, 2009; shares compounds with MEKK3 PB1 HTS; binding response (% of control), % at 10 µM; hit rate 1.8% among 5,900;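 active = binding response below 72% of control, or above a set upper limit, though filed actives all read lower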;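 note: lower values mean stronger disruption of MEK5 binding to MEKK3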
Large screens that a line does not name were inactive (follow-up assays come after a bar, where shown); [ ] = remark or other dose. The list is not random: actives were taken first. Their share in the collection is about 2.2%.

COC(=O)n1ccc(C(=O)Nc2ccccc2F)n1	MEKK2 WT-MEK5 3.0[inhibitor], MEKK3 PB1 HTS 3.0[inhibitor] | MEKK2wt confirm inactive | MEKK2mut confirm inactive | MEKK3-MEK5 inh inactive
CC(C)(C)NC(=O)CN(Cc1cccs1)C(=O)CNS(=O)(=O)c1ccc(F)cc1	none
COc1cc(/C=C(\C#N)C(=O)Nc2ccccc2C(=O)O)cc(Cl)c1OC	MEKK3 PB1 HTS 43[inhibitor] | MEKK2wt confirm inactive | MEKK2mut confirm inactive | MEKK3-MEK5 inh inactive
COc1ccc(OCCN2C(=O)c3ccccc3C2=O)c([N+](=O)[O-])c1	none
COc1ccc(N2CCN(CCCNC(=O)Cn3c(=O)c4cccn4c4cccnc43)CC2)cc1	MEKK2 WT-MEK5 138 | MEKK2wt confirm inactive | MEKK2mut confirm inactive | MEKK3-MEK5 inh inactive
N=c1c2c(-c3ccccc3)c(-c3ccccc3)n(Cc3ccco3)c2ncn1Cc1ccco1	MEKK2 WT-MEK5 152, MEKK2mut PB1 HTS 41 | MEKK2wt confirm inactive | MEKK2mut confirm inactive | MEKK3-MEK5 inh inactive
Cc1ccc(S(=O)(=O)NCCC(=O)NC2CCCCCC2)cc1C	none (no result: MEKK2 WT-MEK5, MEKK2mut PB1 HTS, MEKK3 PB1 HTS)
COC(=O)C(Cc1ccccc1)NC(=O)C12CC3CC(CC(C3)C1)C2 (configuration not stated)	MEKK3 PB1 HTS 134 | MEKK2wt confirm inactive | MEKK2mut confirm inactive | MEKK3-MEK5 inh inactive
COc1ccc(-n2c(Cc3cc(=O)[nH]c(=O)[nH]3)nnc2SCC(=O)N2CCCC2)cc1	none (no result: MEKK2 WT-MEK5, MEKK2mut PB1 HTS, MEKK3 PB1 HTS)
CC(=O)N1/C(=C/c2ccc(N(C)C)cc2)C(=O)c2ccccc21	MEKK2 WT-MEK5 36[inhibitor] (no result: VLA-4 inh) | MEKK2wt confirm inactive | MEKK2mut confirm inactive | MEKK3-MEK5 inh inactive
Cc1ccc2cc(CN(Cc3ccco3)C(=O)C3CCCCC3)c(=O)[nH]c2c1C	none
Cc1[nH]n(-c2ccccc2)c(=O)c1C=Nc1ccc(S(=O)(=O)N(C)C)cc1	none
Cc1cc(C)n2nc(SCC(=O)NCc3ccco3)nc2n1	MEKK3 PB1 HTS 77.0[inhibitor] | MEKK2wt confirm inactive | MEKK2mut confirm inactive | MEKK3-MEK5 inh inactive
CN(C)CCN1C(=O)c2oc3ccccc3c(=O)c2C1c1cccc(Br)c1 (configuration not stated)	none
COc1ccc(CCC(C)NCCc2ccc(Cl)cc2Cl)cc1 (configuration not stated)	MEKK2 WT-MEK5 152 | MEKK2wt confirm inactive | MEKK2mut confirm inactive | MEKK3-MEK5 inh inactive
Cc1ccc(NC(=S)N2CCCCC2)cc1C	none
COc1ccc(NC(C)c2ccccc2)cc1 (configuration not stated)	none (no result: VLA-4 inh)
CCOc1ccccc1N/C(=N/c1nc(C)cc(C)n1)NC(=O)Nc1ccc(Cl)c(Cl)c1	MEKK3 PB1 HTS 72[inhibitor] | MEKK2wt confirm inactive | MEKK2mut confirm inactive | MEKK3-MEK5 inh inactive
Cc1ccc(NC(=O)c2ccc(CN3CCN(C)CC3)cc2)cc1Nc1nccc(-c2cccnc2)n1	none (no result: MEKK2 WT-MEK5, MEKK2mut PB1 HTS) | MEKK3-MEK5 inh inactive
Cc1cc(OCC(=O)NCCCn2ccnc2)c2c(C)c(C)c(=O)oc2c1	none
Cc1ccc(C(=O)Nc2ncc3c(Cl)cccc3n2)cc1	MEKK2mut PB1 HTS 25 | MEKK2wt confirm inactive | MEKK2mut confirm inactive | MEKK3-MEK5 inh inactive
CS(=O)(=O)N1CCC(C(=O)NCc2ccc3c(c2)OCO3)CC1	none
Cc1ccc(C(C)C)c(OCC(=O)NNCC(=O)Nc2cccc(F)c2)c1	none (no result: MEKK2 WT-MEK5, MEKK2mut PB1 HTS, MEKK3 PB1 HTS)
COc1ccc(-c2c(-c3ccccc3)c(C(=O)C(=O)NCCCN(C)C)n3ccc4cc(OC)c(OC)cc4c23)cc1OC	MEKK2 WT-MEK5 140 | MEKK2wt confirm inactive | MEKK2mut confirm inactive | MEKK3-MEK5 inh inactive
Cc1nc(N2CCN(Cc3ccccc3)CC2)c(C#N)c2c1COC(C)(C)C2	MEKK3 PB1 HTS 79[inhibitor] | MEKK2wt confirm inactive | MEKK2mut confirm inactive | MEKK3-MEK5 inh inactive
Cc1ccc(NC(=O)COC(=O)CC2CCCC2)cc1Cl	MEKK3 PB1 HTS 70[inhibitor] | MEKK2wt confirm inactive | MEKK2mut confirm inactive | MEKK3-MEK5 inh inactive
O=C(Nc1cccc([N+](=O)[O-])c1)c1ccn[nH]1	none
COc1ccccc1NC(=O)COC(=O)C1CCCC1	none (no result: MEKK2 WT-MEK5, MEKK2mut PB1 HTS, MEKK3 PB1 HTS)
Cc1cc(-c2nnnn2-c2cc(Cl)cc(Cl)c2)no1	MEKK3 PB1 HTS 131 | MEKK2wt confirm inactive | MEKK2mut confirm inactive | MEKK3-MEK5 inh inactive
CC1CCCC(C)N1C(=O)c1cc(-c2ccc3c(c2)OCO3)on1 (configuration not stated)	none
OC(COCC1COc2ccccc2O1)CN1CCN(c2ccccn2)CC1 (configuration not stated)	MEKK2mut PB1 HTS 24 | MEKK2wt confirm inactive | MEKK2mut confirm inactive | MEKK3-MEK5 inh inactive
COc1ccc(C(=O)N[C@H](C(=O)Nc2nc3c(s2)CCCC3)C(C)C)cc1	none
Cc1ccc(CN2CCSc3ccc(C(=O)NC4CCN(Cc5ccccc5)CC4)cc32)cc1	MEKK2 WT-MEK5 206 | MEKK2wt confirm 240 | MEKK2mut confirm 80 | MEKK3-MEK5 inh inactive
COc1ccc(Nc2ccc(C(N)=O)cc2[N+](=O)[O-])cc1	MEKK3 PB1 HTS 57[inhibitor] | MEKK2wt confirm inactive | MEKK2mut confirm inactive | MEKK3-MEK5 inh inactive
COc1ccccc1-c1ccc(Nc2cccc(C(F)(F)F)c2)nn1	none
CCN1C(=O)/C(=C2/Sc3ccccc3N2CC)SC1=S	none
COCCN(C(=O)CCC(=O)Nc1cc(C)on1)C(C(=O)NC(C)(C)C)c1cccc(OC)c1OC (configuration not stated)	none
Cc1ccc(CN2CCNC(=O)C2CC(=O)NC2CCCCCC2)cc1 (configuration not stated)	MEKK2mut PB1 HTS 24 | MEKK2wt confirm inactive | MEKK2mut confirm inactive | MEKK3-MEK5 inh inactive
COc1ccc(C2NN=C(c3c[nH]c4ccccc34)C2O)cc1 (configuration not stated)	MEKK2 WT-MEK5 55, MEKK2mut PB1 HTS 213 | MEKK2wt confirm inactive | MEKK2mut confirm inactive | MEKK3-MEK5 inh inactive
COCCN1C(=O)/C(=C/c2ccc(N3CCCC3)cc2C)SC1=S	MEKK2 WT-MEK5 20[inhibitor] | MEKK2wt confirm inactive | MEKK2mut confirm inactive | MEKK3-MEK5 inh 56
CSc1nc(C)c(C(=O)Nc2ccccc2)c(-c2ccco2)c1C#N	MEKK2 WT-MEK5 16.0[inhibitor], MEKK3 PB1 HTS 27.0[inhibitor] | MEKK2wt confirm inactive | MEKK2mut confirm inactive | MEKK3-MEK5 inh inactive
CCN(CC)CCN(C(=O)c1ccc2ncsc2c1)c1nc2cc3c(cc2s1)OCO3	none
COc1ccc(S(=O)(=O)N2CCC(n3cnc4cc(C(F)(F)F)ccc43)CC2)cc1	MEKK3 PB1 HTS 126 | MEKK2wt confirm inactive | MEKK2mut confirm inactive | MEKK3-MEK5 inh inactive
